Bioassay records as filed in PubChem BioAssay.
Sampled rows, rich in hits. Any-hit rate of the full collection: about 1.6%.
KCNH2 WT inh – qHTS for Inhibitors of KCHN2 3.1: Wildtype qHTS. actives 0.37% (n = 340,000). activity change, % at 1.84 µM. U2OS, BacMam KCNH2, thallium flux FluxOr; active compounds read low;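 active = maximum activity change below -70%; inconclusive = maximum activity change between -70% and -50%; inactive = maximum activity change above -50%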; also: % is scaled to controls: 0 for no effect and ±100 for the full control effect
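U2OS cells transduced with wild-type KCNH2 virus are loaded with FluxOr dye for 45 min, and thallium flux is measured in kinetic reads before and after stimulation buffer. Rate constants are normalized to DMSO controls.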
gsp agonist – qHTS for Agonist of gsp, the Etiologic Mutation Responsible for Fibrous Dysplasia/McCune-Albright Syndrome: qHTS; gsp mutant cells, cAMP HTRF, 30 min; Potency, µM (series often up to 76.9 µM), without a hit: top-dose activation (cAMP increase), actives largely listed as activators; actives 0.13% (n = 340,000); active = well fitted activation curve with a large enough effect; inconclusive = small, poorly fitted or top-dose-only effect, or another doubt; inactive = no such curve, though single readings can be large or run the other way; cell line not stated here;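 also: phosphodiesterase inhibitor Ro 20-1724 added with compounds to block cAMP breakdown; potency is read from the fitted curve at half-maximal effect; nearly all actives have a fitted effect of over 60% in size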
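Cells stably selected in G418 were plated at 2000/well, grown 16-24 hr, then given compounds in DMSO with the PDE inhibitor […] (300 uM solution added) for 30 min at 37C; cAMP was read by HTRF.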
Glioma ERSR ind – qHTS for Inducers of the Endoplasmic Reticulum Stress Response (ERSR) in Human Glioma: qHTS | U87-MG GRP78 promoter luciferase reporter, 16 h | Potency, µM, without a hit: at the top dose activation, usual class: activators | actives 0.02% (n = 420,000) | AID 602332, 2012; active = well fitted activation curve with a large enough effect; inconclusive = small, poorly fitted or top-dose-only effect; inactive = no such curve, though single readings can be large or run the other way; also: potency is read from the fitted curve at half-maximal effect; series mostly up to about 76 µM; % of control where 0% means no effect; nearly all actives have a fitted effect of over 35% in size
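Stably transfected U87-MG human glioma cells carrying a GRP78-based luminescent sensor were seeded at 1000 cells/well, pin-dosed with compounds and incubated 16 h. Luciferase reagent was then added, and end-point luminescence was read after 10 min at room temperature.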
gsp antag – qHTS for Antagonists of gsp, the Etiologic Mutation Responsible for Fibrous Dysplasia/McCune-Albright Syndrome: qHTS; gsp-mutant cells, cAMP HTRF, 30 min; Potency, µM (series often up to 76.9 µM), without a hit: at the highest dose activity change, negative = inhibition, hits mostly inhibitors; actives 0.4% (n = 340,000); calls by dose curve; cell line not stated here;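 also: intracellular cAMP measured with PDE inhibitor Ro 20-1724 present during compound exposure; potency is read from the fitted curve at half-maximal effect; % is scaled to controls: 0 for no effect and ±100 for the full control effect; nearly all actives have a fitted effect of over 65% in size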
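Cells in G418 medium, seeded 16-24 h, 37C; buffer exchange to DPBS + 1 mM CaCl2, 0.5 mM MgCl2, 0.05% BSA; cpds in DMSO + […] (300 uM stock), 30 min 37C; HTRF cAMP detection.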
KCNH2 3.1 inh – qHTS for Inhibitors of KCHN2 3.1: Mutant qHTS. Potassium voltage-gated channel subfamily H member 2, brain isoform KCNH2 3.1 (human). U2OS KCNH2 3.1, thallium flux FluxOr; active compounds read low. activity change, % (tested at about 1.8 µM). actives 0.95% (n = 340,000). AID 720553, 2013;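 active = maximum activity change below -70%; inconclusive = maximum activity change from -70% to -50%; inactive = maximum activity change above -50%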;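 also: thallium influx rate constant from kinetic fluorescence after stimulation buffer; % is scaled to controls: 0 for no effect and ±100 for the full control effect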
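Thallium flux read-out: FluxOr dye with Red40 quencher in HBSS/HEPES, 45 min at RT. Rate constants from kinetic reads were normalized to positive and negative DMSO controls. Cells: U2OS virally expressing the 3.1 isoform.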
Akt phos inh – HTS Assay for Inhibitors of Akt Phophorylation: Primary Screen; Neuro2A IGF-stimulated pAkt S473 HTRF, 20 min; active compounds read low; activity change, % for hits at 50 µM; actives 0.32% (n = 360,000); in the data active = activity change below about -80%; inconclusive = mostly about -51% to -80%; also: % is scaled to controls: 0 for no effect and ±100 for the full control effect
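Neuro2A cells (4,500/well, DMEM with 0.5% FBS) were treated with compound at a single 50 µM final concentration, stimulated with 6 nM IGF for 20 min at 37 °C, and lysed. Phospho-Akt Ser473 was read by HTRF as 665/615 ratio ×10^4.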
* hit, by the source's call; i = inactive; ? = inconclusive; / = not tested or not shown; [ ] = remark or other dose.

SMILES | KCNH2 WT inh | gsp agonist | Glioma ERSR ind | gsp antag | KCNH2 3.1 inh | Akt phos inh
O=C(CCNS(=O)(=O)c1ccccc1)OCc1nnc(-c2ccccc2)o1 | -131* | -73% | -1% | -1% | -198* | i
CCOc1ccc(/C=C/c2nc(C#N)c(N(C)C)o2)cc1 | / | / | 4% | / | / | /
COc1ccc(N=C2S/C(=C\c3ccc(Cl)c([N+](=O)[O-])c3)C(=O)N2CCN(C)C)cc1 | 17 | -2% | -13% | -2% | -28 | i
N#C/C(=C\c1c(Cl)cccc1Cl)c1nc2ccccc2[nH]1 | 10 | ? | -1% | -9% | 9 | i
COc1ccc(F)cc1C(=O)C1CCCN(Cc2cccn2-c2cccnc2)C1 (stereo not given) | 14 | -1% | -6% | -1% | -19 | i
CC(C)c1ccc(Cn2cnc3c(cnn3C(C)(C)C)c2=O)cc1 | / | / | -2% | / | / | /
CSc1nnc(CCNC(=O)c2ccc(-c3cccc(F)c3)cc2)n1-c1ccc(F)cc1 | / | / | 2% | / | / | /
CC1Cc2ccccc2N1S(=O)(=O)c1cccc(C(=O)N2CCCCC2)c1 (stereo not given) | 27 | -7%[15.4 µM] | -3% | 2% | 11 | i
Cc1noc(C)c1CC(=O)N1CCOc2c(cc(-c3nc4ccccc4s3)cc2OC2CCOC2)C1 (stereo not given) | / | / | -1% | / | / | /
Cc1ccc(S(=O)(=O)CCC(=O)N2CCN(c3ccc([N+](=O)[O-])cc3)CC2)cc1 | -37 | -1% | -4% | 5% | -77* | /
CCCCNC(=O)C(C#N)c1nc2ccccc2nc1N1CCN(Cc2ccc3c(c2)OCO3)CC1 (stereo not given) | -16 | 24% | -2% | 10% | -17 | i
CCC(C)NC(=O)CN1C(=O)NC2(CCc3ccccc3C2)C1=O (stereo not given) | 0 | 1%[15.4 µM] | 1% | 3% | -77* | i
Cc1ccccc1OCC(=O)NCC(=O)OCC(=O)c1ccc(-c2ccccc2)cc1 | / | / | -3% | / | / | /
CC(C)(C)c1ccc(OCCCN2CCCC2)cc1 | 40 | 0% | -4% | -1% | -86* | i
O=C(NCc1nnc2n1CCN(Cc1cc3c(cc1Cl)OCO3)CC2)c1cccc(F)c1 | / | / | -9% | / | / | /
COc1ccc(-c2cc(C(F)(F)F)nc(S(C)(=O)=O)n2)cc1 | -4 | ? | -12% | 17% | 1 | -98%*
O=C(CNC(=O)/C(=C\c1ccc(Br)cc1)NC(=O)c1ccccc1)OCc1ccccc1 | -11 | 1%[15.4 µM] | 0% | -12% | -43 | i
NC(=O)c1ccc(NC(=O)c2ccc(CN3CCOCC3)cc2)cc1 | -8 | -13% | -2% | 1% | -3 | i
CC1=C(C(=O)Nc2cc(C(=O)N3CCN(c4cccc(C)c4C)CC3)ccc2C)SCCO1 | -1 | 13% | 2% | 50µM* | 4 | i
S=c1[nH]nc(Cc2ccccc2)n1Cc1ccco1 | 6 | 25% | -2% | 1% | 17 | i
Cc1c(C(=O)NCCc2cccnc2)cnn1-c1ncc2c(n1)-c1ccccc1CC2 | / | / | -3% | / | / | /
CCCc1nnc(NC(=O)c2nc(S(=O)(=O)Cc3ccc(C)cc3)ncc2Cl)s1 | -14 | -11% | -17% | 28µM* | -17 | i
CN(CC(=O)N1CCOCC1)Cc1c(Cl)cccc1NC(=O)c1ccccc1 | / | / | -4% | / | / | /
Cc1cc(F)ccc1S(=O)(=O)Nc1c(C)n(C)n(-c2ccccc2)c1=O | -8 | -55% | -2% | 10% | -74* | i
CC(C)C(NS(C)(=O)=O)c1nnc2n1CCN(Cc1ccnc3ccccc13)CC2 (stereo not given) | / | / | 2% | / | / | /
SMILES | KCNH2 WT inh | gsp agonist | Glioma ERSR ind | gsp antag | KCNH2 3.1 inh | Akt phos inh
O=C(c1cc(Sc2ccc(Cl)cc2)nc2ccccc12)N1CCN(c2ccccn2)CC1 | 8 | 7%[15.4 µM] | -4% | -11% | -78* | i
O=C(NCCCN1CCOCC1)c1onc(CSc2ccccc2)c1C(=O)NCCCN1CCOCC1 | 10 | / | -1% | 5% | 10 | i
CCN(Cc1ccncc1)Cc1ccc2c(c1)CN(C(=O)c1ccc(OC)cc1)CCO2 | / | / | -3% | / | / | /
Cc1ccc(-c2noc(CSc3nnc(Cc4ccccc4)n3-c3ccc(Cl)cc3)n2)cc1 | 4 | -2% | -4% | ? | -74* | i
C[C@@H]1CCCCO[C@@H](CN(C)C(=O)Nc2ccccc2)[C@@H](C)CN([C@H](C)CO)C(=O)c2cc(N(C)C)ccc2O1 | -7 | 14µM* | -5% | / | -3 | i
COc1[nH]c(/N=C/c2ccco2)c(C#N)c1C#N | / | / | -3% | / | / | /
O=C(NNc1ccc([N+](=O)[O-])cc1[N+](=O)[O-])c1ccco1 | 1 | 1% | -1% | 35µM* | 4 | i
Cc1cnc(SCc2ccccn2)nc1C1CCCN(C(=O)c2scc3c2CCCC3)C1 (stereo not given) | / | / | -8% | / | / | /
COc1ccc(OC)c(C2C(C#N)=C(N)Oc3cc(C)[nH]c(=O)c32)c1 (stereo not given) | 4 | 0% | 0% | 1% | -7 | i
CCOc1cc(C(=O)OC(C)C(=O)Nc2ncc(Cl)cc2Cl)ccc1OCC(=O)N1CCOCC1 (stereo not given) | / | -10% | -4% | 50µM* | 5 | i
CC1CCCN(C(=O)COC(=O)CNC(=O)c2sc3ccccc3c2Cl)C1 (stereo not given) | -14 | 32µM* | -5% | 8% | -1 | i
CCOC(=O)c1oc2ccccc2c1COC(=O)CNC(=O)c1ccccc1F | 1 | -34% | -7% | / | 12 | i
OCCC1CN(Cc2ccc(F)cc2Cl)CCN1CCc1ccccc1 (stereo not given) | 15 | -12% | -1% | 7% | -72* | i
S=c1nc(SCc2ccccc2)[nH]c2ccccc12 | ? | 52%[15.4 µM] | 1% | -3% | -128* | i
COc1ccc(C(=O)NC(=S)Nc2ccc3oc(=O)ccc3c2)cc1OC | -3 | -55% | -5% | 11% | -99* | i
